Data taken from ChEMBL document CHEMBL1961873, “Compounds: GSK PKIS; Assays: Nanosyn kinase panel” (2012).

What was measured:
[1] = molecular target: Sphingosine kinase 1 (Homo sapiens) (UniProt Q9NYA1); conditions: at 1 µM;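 also: mean SPHK1 inhibition value reported from the GSK PKIS kinase panel screen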
[2] = molecular target: T1, Sphingosine kinase 2 (Homo sapiens) (UniProt Q9NRA0); conditions: at 0.1 µM
T1 sequence (whole entry): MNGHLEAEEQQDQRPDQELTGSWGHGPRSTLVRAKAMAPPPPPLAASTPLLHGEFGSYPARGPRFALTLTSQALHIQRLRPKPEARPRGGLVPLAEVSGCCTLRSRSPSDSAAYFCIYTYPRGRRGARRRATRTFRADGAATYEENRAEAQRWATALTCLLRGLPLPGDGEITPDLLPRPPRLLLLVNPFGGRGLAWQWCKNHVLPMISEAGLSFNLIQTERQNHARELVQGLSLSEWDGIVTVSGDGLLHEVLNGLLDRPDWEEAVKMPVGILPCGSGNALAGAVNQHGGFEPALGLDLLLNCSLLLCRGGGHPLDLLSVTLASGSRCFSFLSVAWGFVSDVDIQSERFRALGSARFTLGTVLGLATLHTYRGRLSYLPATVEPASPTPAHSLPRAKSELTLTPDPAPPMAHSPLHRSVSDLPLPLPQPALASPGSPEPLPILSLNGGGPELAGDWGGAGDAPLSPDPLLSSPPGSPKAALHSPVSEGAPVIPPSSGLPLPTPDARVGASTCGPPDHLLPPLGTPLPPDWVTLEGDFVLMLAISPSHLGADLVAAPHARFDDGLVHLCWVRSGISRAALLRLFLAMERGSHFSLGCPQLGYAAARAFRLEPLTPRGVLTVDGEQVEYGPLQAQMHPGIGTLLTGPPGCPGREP

[3] = molecular target: T1, Sphingosine kinase 2 (Homo sapiens); conditions: at 1 µM
[4] = molecular target: Casein kinase II subunit alpha (Homo sapiens) (UniProt P68400); conditions: at 0.1 µM
Chain of Casein kinase II subunit alpha (Homo sapiens) (P68400 whole entry, looked up): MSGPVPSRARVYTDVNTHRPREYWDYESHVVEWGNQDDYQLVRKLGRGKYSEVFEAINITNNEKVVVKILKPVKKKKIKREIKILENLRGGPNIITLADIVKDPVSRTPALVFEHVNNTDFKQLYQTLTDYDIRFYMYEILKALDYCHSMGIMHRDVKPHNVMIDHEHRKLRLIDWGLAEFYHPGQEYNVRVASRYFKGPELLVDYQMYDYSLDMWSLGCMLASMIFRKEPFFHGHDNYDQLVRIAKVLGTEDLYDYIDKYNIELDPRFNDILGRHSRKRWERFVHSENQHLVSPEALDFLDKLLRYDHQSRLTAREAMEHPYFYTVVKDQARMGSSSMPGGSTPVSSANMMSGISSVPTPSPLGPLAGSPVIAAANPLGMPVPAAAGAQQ

[5] = molecular target: Casein kinase II subunit alpha (Homo sapiens) (UniProt P68400); conditions: at 1 µM
[6] = molecular target: T2, Inhibitor of nuclear factor kappa-B kinase subunit alpha (Homo sapiens) (UniProt O15111); conditions: at 0.1 µM
T2 sequence (whole entry): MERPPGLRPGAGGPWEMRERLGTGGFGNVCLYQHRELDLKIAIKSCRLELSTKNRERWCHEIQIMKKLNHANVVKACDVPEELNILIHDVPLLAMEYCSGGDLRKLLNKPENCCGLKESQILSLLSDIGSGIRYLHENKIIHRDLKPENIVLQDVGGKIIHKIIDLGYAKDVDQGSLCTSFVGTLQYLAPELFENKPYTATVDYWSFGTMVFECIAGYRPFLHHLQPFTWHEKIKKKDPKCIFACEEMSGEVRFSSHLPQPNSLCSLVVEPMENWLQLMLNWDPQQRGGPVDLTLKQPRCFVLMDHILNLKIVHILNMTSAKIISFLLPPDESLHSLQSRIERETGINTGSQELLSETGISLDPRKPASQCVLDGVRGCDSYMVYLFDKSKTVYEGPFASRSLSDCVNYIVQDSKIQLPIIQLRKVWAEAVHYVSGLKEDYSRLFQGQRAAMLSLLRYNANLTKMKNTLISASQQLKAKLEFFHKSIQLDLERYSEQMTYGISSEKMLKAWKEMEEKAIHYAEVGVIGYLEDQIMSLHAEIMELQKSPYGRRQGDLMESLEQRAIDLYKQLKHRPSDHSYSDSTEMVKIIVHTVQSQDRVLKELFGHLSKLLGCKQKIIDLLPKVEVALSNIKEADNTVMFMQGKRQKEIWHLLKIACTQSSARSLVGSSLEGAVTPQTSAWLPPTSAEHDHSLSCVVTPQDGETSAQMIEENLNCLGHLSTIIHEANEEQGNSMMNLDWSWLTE

[7] = molecular target: T2, Inhibitor of nuclear factor kappa-B kinase subunit alpha (Homo sapiens); conditions: at 1 µM
[8] = molecular target: T3, Inhibitor of nuclear factor kappa-B kinase subunit beta (Homo sapiens) (UniProt O14920); conditions: at 0.1 µM
T3 sequence (whole entry): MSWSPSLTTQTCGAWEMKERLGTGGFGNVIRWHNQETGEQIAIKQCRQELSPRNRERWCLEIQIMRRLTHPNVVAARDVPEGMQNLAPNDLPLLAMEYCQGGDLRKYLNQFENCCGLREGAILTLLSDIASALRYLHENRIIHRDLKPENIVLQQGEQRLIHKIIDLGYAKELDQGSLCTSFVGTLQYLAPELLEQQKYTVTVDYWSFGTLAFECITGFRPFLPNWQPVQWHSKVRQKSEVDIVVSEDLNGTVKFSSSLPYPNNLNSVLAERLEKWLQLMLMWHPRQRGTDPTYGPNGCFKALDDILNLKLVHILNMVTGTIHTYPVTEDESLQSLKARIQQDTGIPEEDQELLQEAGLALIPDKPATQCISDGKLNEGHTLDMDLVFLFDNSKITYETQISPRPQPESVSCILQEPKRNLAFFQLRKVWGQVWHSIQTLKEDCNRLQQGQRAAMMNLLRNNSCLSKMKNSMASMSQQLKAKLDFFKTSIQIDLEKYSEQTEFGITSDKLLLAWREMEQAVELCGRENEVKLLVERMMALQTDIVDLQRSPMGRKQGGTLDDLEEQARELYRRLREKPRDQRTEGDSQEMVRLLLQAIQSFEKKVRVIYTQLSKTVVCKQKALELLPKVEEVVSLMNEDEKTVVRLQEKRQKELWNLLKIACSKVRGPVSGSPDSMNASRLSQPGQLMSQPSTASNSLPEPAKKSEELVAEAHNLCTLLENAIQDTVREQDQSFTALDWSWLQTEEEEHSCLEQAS

[9] = molecular target: T3, Inhibitor of nuclear factor kappa-B kinase subunit beta (Homo sapiens); conditions: at 1 µM
[10] = molecular target: T4, Inhibitor of nuclear factor kappa-B kinase subunit epsilon (Homo sapiens) (UniProt Q14164); conditions: at 0.1 µM
T4 sequence (whole entry): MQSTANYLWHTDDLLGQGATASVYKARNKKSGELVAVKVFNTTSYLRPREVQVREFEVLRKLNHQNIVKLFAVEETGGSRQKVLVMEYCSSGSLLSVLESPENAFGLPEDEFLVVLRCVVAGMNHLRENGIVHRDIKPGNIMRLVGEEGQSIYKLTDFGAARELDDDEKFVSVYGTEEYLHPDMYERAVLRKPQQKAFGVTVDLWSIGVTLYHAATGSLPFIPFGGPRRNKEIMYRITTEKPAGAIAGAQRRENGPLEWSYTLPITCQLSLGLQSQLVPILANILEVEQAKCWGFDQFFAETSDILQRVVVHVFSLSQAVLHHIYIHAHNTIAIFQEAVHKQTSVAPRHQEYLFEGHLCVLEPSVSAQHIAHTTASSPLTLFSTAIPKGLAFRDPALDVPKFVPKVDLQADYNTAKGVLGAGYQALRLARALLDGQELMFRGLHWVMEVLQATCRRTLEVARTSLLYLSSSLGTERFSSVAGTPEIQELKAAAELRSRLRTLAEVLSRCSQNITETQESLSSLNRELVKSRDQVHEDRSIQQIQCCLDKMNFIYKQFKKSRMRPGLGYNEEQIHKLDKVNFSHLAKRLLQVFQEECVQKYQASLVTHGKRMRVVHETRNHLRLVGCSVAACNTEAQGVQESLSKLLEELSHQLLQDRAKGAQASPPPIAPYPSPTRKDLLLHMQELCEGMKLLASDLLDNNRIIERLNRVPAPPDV

[11] = molecular target: T4, Inhibitor of nuclear factor kappa-B kinase subunit epsilon (Homo sapiens); conditions: at 1 µM
[12] = molecular target: T5, Serine/threonine-protein kinase Nek1 (Homo sapiens) (UniProt Q96PY6); conditions: at 0.1 µM
T5 sequence (whole entry): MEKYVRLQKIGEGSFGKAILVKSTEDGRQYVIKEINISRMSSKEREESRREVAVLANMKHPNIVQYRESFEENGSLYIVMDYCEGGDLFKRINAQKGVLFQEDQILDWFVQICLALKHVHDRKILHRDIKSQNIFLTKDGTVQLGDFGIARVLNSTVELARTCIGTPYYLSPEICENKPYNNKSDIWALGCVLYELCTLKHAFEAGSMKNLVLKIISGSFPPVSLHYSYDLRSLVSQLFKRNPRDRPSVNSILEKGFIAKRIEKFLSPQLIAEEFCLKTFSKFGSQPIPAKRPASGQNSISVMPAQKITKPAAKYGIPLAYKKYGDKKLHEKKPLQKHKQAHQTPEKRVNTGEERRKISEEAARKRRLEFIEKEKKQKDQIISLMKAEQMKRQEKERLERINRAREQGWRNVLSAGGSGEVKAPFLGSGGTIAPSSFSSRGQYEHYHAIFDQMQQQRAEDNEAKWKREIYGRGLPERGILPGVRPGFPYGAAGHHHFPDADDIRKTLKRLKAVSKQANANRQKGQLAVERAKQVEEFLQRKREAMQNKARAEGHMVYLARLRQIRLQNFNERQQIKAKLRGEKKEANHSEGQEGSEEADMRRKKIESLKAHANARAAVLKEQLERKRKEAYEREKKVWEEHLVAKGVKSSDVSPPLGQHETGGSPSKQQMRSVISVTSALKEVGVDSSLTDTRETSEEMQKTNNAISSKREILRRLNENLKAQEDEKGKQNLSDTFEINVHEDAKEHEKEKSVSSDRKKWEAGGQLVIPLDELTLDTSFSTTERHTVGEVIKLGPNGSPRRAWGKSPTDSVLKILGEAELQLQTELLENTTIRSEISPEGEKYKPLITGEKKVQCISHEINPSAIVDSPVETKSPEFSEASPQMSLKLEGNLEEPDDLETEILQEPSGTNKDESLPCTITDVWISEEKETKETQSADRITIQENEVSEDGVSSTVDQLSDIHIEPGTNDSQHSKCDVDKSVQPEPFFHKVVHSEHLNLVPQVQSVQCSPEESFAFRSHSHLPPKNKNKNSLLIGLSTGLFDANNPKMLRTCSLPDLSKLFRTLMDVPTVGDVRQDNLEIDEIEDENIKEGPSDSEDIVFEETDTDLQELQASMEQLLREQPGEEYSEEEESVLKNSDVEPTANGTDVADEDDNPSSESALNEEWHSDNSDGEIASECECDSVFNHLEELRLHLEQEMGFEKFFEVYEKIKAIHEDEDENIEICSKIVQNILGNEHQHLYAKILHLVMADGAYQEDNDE

[13] = molecular target: T5, Serine/threonine-protein kinase Nek1 (Homo sapiens); conditions: at 1 µM
[14] = molecular target: T6, Serine/threonine-protein kinase Nek2 (Homo sapiens) (UniProt P51955); conditions: at 0.1 µM
T6 sequence (whole entry): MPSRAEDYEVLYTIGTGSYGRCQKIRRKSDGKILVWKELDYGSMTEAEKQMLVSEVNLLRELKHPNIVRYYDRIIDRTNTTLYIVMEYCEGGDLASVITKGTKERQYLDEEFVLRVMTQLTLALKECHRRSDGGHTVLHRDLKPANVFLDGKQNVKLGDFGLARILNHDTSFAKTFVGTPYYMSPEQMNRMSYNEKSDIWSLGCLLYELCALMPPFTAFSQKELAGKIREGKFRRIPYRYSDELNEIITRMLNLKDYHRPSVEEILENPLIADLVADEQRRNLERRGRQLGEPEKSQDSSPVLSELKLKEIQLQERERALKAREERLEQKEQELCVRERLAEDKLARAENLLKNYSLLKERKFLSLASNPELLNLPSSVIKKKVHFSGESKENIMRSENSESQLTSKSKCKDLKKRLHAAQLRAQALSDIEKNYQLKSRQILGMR

[15] = molecular target: T6, Serine/threonine-protein kinase Nek2 (Homo sapiens); conditions: at 1 µM
[16] = molecular target: Serine/threonine-protein kinase Nek6 (Homo sapiens) (UniProt Q9HC98); conditions: at 0.1 µM
Chain of Serine/threonine-protein kinase Nek6 (Homo sapiens) (Q9HC98 whole entry): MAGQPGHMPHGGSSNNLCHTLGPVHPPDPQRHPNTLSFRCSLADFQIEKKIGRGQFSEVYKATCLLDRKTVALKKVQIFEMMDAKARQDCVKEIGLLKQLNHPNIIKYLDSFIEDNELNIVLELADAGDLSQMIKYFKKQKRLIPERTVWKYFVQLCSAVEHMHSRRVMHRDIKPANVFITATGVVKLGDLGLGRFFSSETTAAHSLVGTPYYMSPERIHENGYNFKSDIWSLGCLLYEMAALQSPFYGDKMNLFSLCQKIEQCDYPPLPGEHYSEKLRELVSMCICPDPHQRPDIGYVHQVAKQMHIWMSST

[17] = molecular target: Serine/threonine-protein kinase Nek6 (Homo sapiens) (UniProt Q9HC98); conditions: at 1 µM
[18] = molecular target: Serine/threonine-protein kinase Nek7 (Homo sapiens) (UniProt Q8TDX7); conditions: at 0.1 µM
Chain of Serine/threonine-protein kinase Nek7 (Homo sapiens) (Q8TDX7 whole entry, looked up): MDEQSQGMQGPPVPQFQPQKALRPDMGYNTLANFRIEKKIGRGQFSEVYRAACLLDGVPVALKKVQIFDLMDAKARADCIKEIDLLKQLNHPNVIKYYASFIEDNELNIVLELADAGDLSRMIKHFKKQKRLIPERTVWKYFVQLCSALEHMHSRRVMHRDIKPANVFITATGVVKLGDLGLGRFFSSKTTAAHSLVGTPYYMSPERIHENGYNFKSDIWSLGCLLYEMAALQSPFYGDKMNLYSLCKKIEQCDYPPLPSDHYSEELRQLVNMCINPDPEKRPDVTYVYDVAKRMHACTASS

[19] = molecular target: Serine/threonine-protein kinase Nek7 (Homo sapiens) (UniProt Q8TDX7); conditions: at 1 µM
[20] = molecular target: T7, Serine/threonine-protein kinase Nek9 (Homo sapiens) (UniProt Q8TD19); conditions: at 0.1 µM;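 also: reported value is the mean percent inhibition of NEK9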
T7 sequence (whole entry): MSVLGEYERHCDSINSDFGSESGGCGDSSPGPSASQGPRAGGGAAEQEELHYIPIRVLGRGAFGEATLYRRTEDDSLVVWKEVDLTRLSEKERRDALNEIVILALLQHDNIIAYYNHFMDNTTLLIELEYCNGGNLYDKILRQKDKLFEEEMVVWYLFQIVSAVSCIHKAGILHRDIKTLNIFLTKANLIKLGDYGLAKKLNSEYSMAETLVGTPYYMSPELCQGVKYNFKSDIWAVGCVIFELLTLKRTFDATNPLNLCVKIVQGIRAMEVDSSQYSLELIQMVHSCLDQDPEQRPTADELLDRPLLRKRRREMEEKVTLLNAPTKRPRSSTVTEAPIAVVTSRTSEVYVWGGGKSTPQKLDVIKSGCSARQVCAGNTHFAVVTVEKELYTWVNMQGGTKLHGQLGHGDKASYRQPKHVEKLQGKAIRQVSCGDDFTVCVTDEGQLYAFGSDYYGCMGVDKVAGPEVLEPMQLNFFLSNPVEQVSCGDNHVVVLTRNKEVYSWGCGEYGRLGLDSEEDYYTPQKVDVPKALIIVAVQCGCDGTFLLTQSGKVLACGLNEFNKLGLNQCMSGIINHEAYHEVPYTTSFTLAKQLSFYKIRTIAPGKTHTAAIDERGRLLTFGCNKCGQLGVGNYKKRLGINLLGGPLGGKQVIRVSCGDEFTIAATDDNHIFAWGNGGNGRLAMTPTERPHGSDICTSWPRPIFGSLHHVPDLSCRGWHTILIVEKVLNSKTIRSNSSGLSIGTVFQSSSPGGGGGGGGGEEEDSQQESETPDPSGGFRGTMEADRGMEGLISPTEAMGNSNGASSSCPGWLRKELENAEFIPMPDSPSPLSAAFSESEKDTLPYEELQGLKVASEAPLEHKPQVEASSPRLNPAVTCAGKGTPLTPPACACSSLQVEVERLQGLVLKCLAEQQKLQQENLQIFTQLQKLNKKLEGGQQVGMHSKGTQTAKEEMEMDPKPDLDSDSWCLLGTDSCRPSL

Chain of Sphingosine kinase 1 (Homo sapiens) (Q9NYA1 whole entry): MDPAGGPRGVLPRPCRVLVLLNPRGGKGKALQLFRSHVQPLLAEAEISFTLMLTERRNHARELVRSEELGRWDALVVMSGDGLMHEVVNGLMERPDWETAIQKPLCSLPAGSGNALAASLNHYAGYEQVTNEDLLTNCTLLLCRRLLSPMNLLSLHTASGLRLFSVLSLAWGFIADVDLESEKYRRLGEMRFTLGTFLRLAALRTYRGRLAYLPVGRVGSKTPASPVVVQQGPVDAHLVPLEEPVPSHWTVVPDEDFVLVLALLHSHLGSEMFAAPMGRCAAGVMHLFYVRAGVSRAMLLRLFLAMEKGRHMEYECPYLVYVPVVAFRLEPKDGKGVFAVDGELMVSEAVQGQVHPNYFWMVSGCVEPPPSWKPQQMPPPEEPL

Compound | inhibition [1] [%] | inhibition [2] [%] | inhibition [3] [%] | inhibition [4] [%] | inhibition [5] [%] | inhibition [6] [%] | inhibition [7] [%] | inhibition [8] [%] | inhibition [9] [%] | inhibition [10] [%] | inhibition [11] [%] | inhibition [12] [%] | inhibition [13] [%] | inhibition [14] [%] | inhibition [15] [%] | inhibition [16] [%] | inhibition [17] [%] | inhibition [18] [%] | inhibition [19] [%] | inhibition [20] [%]
CC1(C)CC(n2cnc(-c3ccc(F)cc3)c2-c2ccnc(N)n2)CC(C)(C)N1 | 10.6 | 3.82 | -2.43 | 1.44 | 7.38 | 1.15 | 1.35 | -0.17 | -1.15 | 0.1 | 0.72 | 0.9 | 0.83 | 1.02 | 2.07 | 1.95 | 0.37 | 3.74 | 1.39 | 5.35
COc1ccc(Nc2ncc(-c3ccccc3)o2)cc1OC | 2.47 | -0.42 | -0.4 | 1.03 | 6.83 | 5.31 | 3.86 | 3.33 | 4.83 | 2.76 | 4.37 | 0.52 | 5.19 | 0.8 | 2.25 | 0.31 | -2.42 | 1.23 | 0.83 | -0.52
